# PubChem BioAssay AID430 (Sanford-Burnham Center for Chemical Genomics, 2006)
# In all, about 63,000 compounds went through this assay and about 1,100 (1.7%) were called active. The sample as a whole holds a higher share of actives than the screen did. Potency and affinity values are given separately. Values without a mark were called inactive. Cut-off read from the data, not from the text of the source: active = cytotoxicity above about 50%; inactive = the rest.
# Assay: cytotoxicity in HPDE-C7 cells, cell-based, fluorescence, HTS (AID 430);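 note: cells exposed to compound for 48 hours before viability readout; 0% = vehicle and 100% = reference cytotoxic drug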
# Conditions: HPDE-C7 pancreatic duct cells viability, at 10 µM, active compounds read high
row,Compound,cytotoxicity
1,Cc1ccc(CCNC(=O)C2CCCN(S(=O)(=O)c3cnc[nH]3)C2)cc1 (configuration not stated),-8.4%
2,COc1ccc(C(N)=O)cc1N,-18.1%
3,CCOC(=O)c1ccc(NC(=O)CSc2nc3c(c(=O)n2C)SC(C)C3)cc1 (configuration not stated),1.1%
4,CCOC(=O)n1ccc(C(=O)Nc2ccccc2F)n1,-0.9%
5,COc1ccc(CNC(=O)C(C#N)c2nc3ccccc3nc2N2CCCC2)cc1 (configuration not stated),-15.8%
6,O=C(O)C1C2C=CC3(CN(Cc4ccco4)C(=O)C13)O2 (configuration not stated),-6.3%
7,CCn1c(Cc2ccccc2)nnc1SCC(=O)Nc1nc2ccccc2s1,-5%
8,COc1ccc(CNC(=O)C2CC(c3ccc(OC)cc3)=NO2)cc1 (configuration not stated),17.5%
9,C1CCc2c(nc3nnnn3c2N2CCOCC2)C1,-9.2%
10,Cc1cc(NC(=O)CCCS(=O)(=O)c2nc(-c3cccs3)cc(C(F)(F)F)n2)no1,3.6%
11,O=C(NC1CCCCCC1)c1c(O)c2ccccc2[nH]c1=O,-4.9%
12,COc1ccc(C)cc1NC(=O)COCC(=O)O,-11.8%
13,Cn1cc(/C=N/n2cnc3scc(-c4ccccc4)c3c2=O)c2ccccc21,68.4% (active)
14,CCOc1ccc(N2CC(C(=O)NCCc3ccc(OC)c(OC)c3)CC2=O)cc1 (configuration not stated),5.7%
15,Cc1ccc2nc(NCCO)nc(-c3ccccc3)c2c1,16.6%
16,Cc1ccc(F)cc1NC(=O)c1cccc(N(C)C)c1,-10.6%
17,Oc1c(C(c2cccs2)N2CCN(c3ccccc3)CC2)sc2ncnn12 (configuration not stated),-10%
18,CCCCN(Cc1ccccc1)C(=O)C1CCCN(S(=O)(=O)c2cnc[nH]2)C1 (configuration not stated),6%
19,c1ccc(-c2nnc3sc(-c4csc5c4CCCC5)nn23)cc1,75% (active)
20,COc1ccc(CN(C)C2CCCCC2)cc1,12.6%
21,Cc1cccc2cc(C#N)c(SCC(=O)N3CCC(C)CC3)nc12,8.5%
22,CC(=O)N1CCc2cc(S(=O)(=O)NC(CC(C)C)C(=O)Nc3cc(C)ccn3)ccc21 (configuration not stated),-6.7%
23,C=CCn1c(=O)c(C(=O)Nc2ccccc2O)c(O)c2ccccc21,-18%
24,O=C(CSc1nc2ccccc2c(=O)n1CCC(=O)N1CCCCC1)NCc1ccccc1,-24.2%
25,O=C(CN(Cc1ccc2c(c1)OCO2)C(=O)c1cnsn1)NC1CCCC1,7%

row,Compound,cytotoxicity
1,CCCCOc1ccc(C(=O)N2CCC(C)CC2)cc1,-20.7%
2,COc1cccc(N2CCN(Cc3nc4ccccc4c(=O)[nH]3)CC2)c1,-2.6%
3,O=C(Nc1ccccc1)c1ccc(S(=O)(=O)NCc2ccco2)cc1,-0.2%
4,COC(=O)c1[nH]c2c(c1C)C(=O)CC(c1ccccc1)C2 (configuration not stated),45.6%
5,COC(=O)c1cc(=O)n(Cc2ccc3c(c2)OCO3)c(=Nc2ccccc2)s1,34.9%
6,Nc1nonc1C(=O)NCCN=Cc1cc(Cc2ccccc2)cc(Br)c1O,87.2% (active)
7,Cc1ccc(-n2cc(-c3ccccc3)[nH]c2=O)cc1F,-20.5%
8,COc1ccc(CNC(=O)C2CCCN2S(=O)(=O)c2ccc(C)cc2)cc1 (configuration not stated),9.7%
9,c1ccc(-n2nnnc2Oc2ccc(-c3nnco3)cc2)cc1,-4.8%
10,CC1(C)CC(=O)c2sc(NC(=O)CN3C(=O)CCC3=O)nc2C1,-5.4%
11,Cc1ccc(NC(=O)CC(O)(C(F)(F)F)C(F)(F)F)c(Br)c1,-3.8%
12,CCCn1c(C)nc2c(c1=O)c1nc3ccccc3nc1n2-c1ccc2c(c1)OCCO2,51.4% (active)
13,CCCn1c(=O)c(C(=O)Nc2ccncc2)c(O)c2ccccc21,31.4%
14,CCC(=O)Nc1nonc1-c1nc2ccccc2n1CC(C)C,25.7%
15,COC(=O)Cc1cc(=O)n(-c2nc3ccccc3[nH]2)[nH]1,-3%
16,Nc1nc(F)nc2c1ncn2[C@@H]1O[C@H](CO)[C@@H](O)[C@@H]1O,13.2%
17,C=CCN(CC=C)c1nc2ccccc2nc1C(C#N)C(=O)OCCOC (configuration not stated),1.9%
18,O=C(Cc1cccs1)Nc1nc(-c2ccccc2)cs1,-35.2%
19,COc1cc(C(=S)N2CCCC2)cc(Cl)c1O,-4%
20,COc1ccc(-n2c(Cc3cccn3C)nnc2SCC(=O)Nc2ccccc2F)cc1,-11.2%
21,CC(CCc1ccccc1)NC(=O)C1CCN(S(=O)(=O)N2CCCCC2)CC1 (configuration not stated),-21.3%
22,O=C(CSc1nnc(-c2ccc(O)cc2)n1Cc1ccco1)c1cccs1,-1.1%
23,O=C(CCCN1CCOCC1)c1ccc2c(c1)OCCO2,7.8%
24,COc1ccc(OCC(=O)Nc2ccc3c(c2)nc(CCN2CCOCC2)n3C)cc1,10.7%
25,CC1=C(C(=O)Nc2ccccc2)C(c2ccco2)C(C#N)=C(SCC(=O)Nc2cccc(C)c2C)N1 (configuration not stated),67% (active)

row,Compound,cytotoxicity
1,CC1CCN(C(=O)c2ccc(COc3ccccc3Cl)o2)CC1,-8.9%
2,CCCCc1ccc(NC(=O)CSC2=C(C#N)C(c3ccco3)C3=C(CCCC3=O)N2)cc1 (configuration not stated),72.2% (active)
3,N=c1n(CC(=O)O)c2ccccc2n1Cc1ccccc1Cl,-13.9%
4,C=CCN(CC=C)S(=O)(=O)c1ccc2nc(NC(=O)C(C)C)sc2c1,76.7% (active)
5,Oc1cccc2ccc(Nc3ccccn3)nc12,119% (active)
6,NC(=O)CSc1nc2ccccc2n1-c1ccccc1,-1.9%
7,Cc1nn(C(C)(C)C)c(OC(=O)c2cccs2)c1S(=O)(=O)c1ccccc1,54.2% (active)
8,COc1ccccc1-n1c(=O)[nH]c2c(C(N)=O)nc(-c3cccnc3)nc21,20.4%
9,COc1ccccc1-c1cc(C(=O)Nc2cc(C)on2)no1,-2.8%
10,Cc1cc2c(N=O)c(NO)ccc2[nH]1,67% (active)
11,O=C(Nc1ccccc1Cl)c1c(F)c(F)c(F)c(F)c1F,-8.2%
12,CC1CCCN(c2nc3ccccc3nc2C(C#N)S(=O)(=O)c2ccccc2)C1 (configuration not stated),52.3% (active)
13,CCOC(=O)c1sc2nc(NC(=O)C3CC3)sc2c1C,16%
14,CCC(C)NC(=O)NC1C(NC(=O)NC(C)CC)N(C)C(=O)N1C (configuration not stated),-7.6%
15,CCOc1ccccc1C(=O)N1CCN(c2cccc(Cl)c2)CC1,62.2% (active)
16,N#Cc1nc(-c2ccc(OCc3ccc(Cl)cc3)cc2)oc1NCc1cccnc1,53.4% (active)
17,Cc1cc(C)c2nc(NC3=NCN(CCN4CCOCC4)CN3)nc(C)c2c1,-7.5%
18,CCCCOc1ccccc1C1CC(=O)NC2=C1C(=O)CCC2 (configuration not stated),71.2% (active)
19,O=C(Nc1cccc(Cl)c1)N1CCN(Cc2ccccc2)CC1,17.3%
20,O=C1c2[nH]nc(-c3ccccc3O)c2C(c2ccccc2)N1Cc1ccco1 (configuration not stated),21.9%
21,CN1CCN(C(=O)c2ccc3ccccc3c2)CC1,-15.3%
22,C=CCOc1ccc(/C(O)=C2/C(=O)C(=O)N(CCN3CCOCC3)C2c2ccc(C)cc2)cc1 (configuration not stated),-1.1%
23,Cc1cc(C)c2cc(C#N)c(SCC(=O)NCC3CCCO3)nc2c1 (configuration not stated),-15.1%
24,CCOC(=O)C1=C(N)n2c(s/c(=C/c3ccco3)c2=O)=C(C(=O)OC)C1c1ccco1 (configuration not stated),75.9% (active)
25,O=C(OCc1ccc(F)cc1Cl)c1ccccn1,4.8%

row,Compound,cytotoxicity
1,O=C(NCCCNC(=O)c1ccccn1)c1ccccn1,15.3%
2,COc1ccc(C2C3=C(Nc4ncnn42)c2ccccc2CC3)cc1OC (configuration not stated),32.9%
3,CCCc1nc(NCc2ccco2)c(C#N)c2c1COC(C)(C)C2,-13.3%
4,O=C(NCCN1CCOCC1)c1ccc(-c2ccccc2)cc1,2.5%
5,CC(=O)CCc1c(C)[nH]c2ccccc2c1=O,-19.6%
6,O=C(Nc1nnc(-c2cccs2)o1)c1cccc(C(F)(F)F)c1,78.7% (active)
7,CCCCc1ccc(-c2ccc(C)cc2O)nc1,-28.6%
8,Cc1c(C#N)c(SCC(N)=O)nc2c1CCCC2,-21%
9,CCc1nnc(NC(=O)c2cccc(C(=O)Nc3nnc(CC)s3)n2)s1,52.5% (active)
10,CCOC(=O)Nc1cccc(Nc2ccccc2)c1,4.6%
11,Cc1cc(NC(=O)c2cnn3c(C(F)F)cc(-c4ccccc4)nc23)no1,-6.1%
12,O=C(Nc1ccc(Cl)cc1)Nc1ccccc1C(=O)NCc1ccco1,8.1%
13,CCOC(=O)Cc1csc(NC(=O)CSc2ncnc3c2cnn3-c2ccc(OC)cc2)n1,-6.9%
14,COc1ccc2c(C)nc(Nc3nc(C)cc(=O)[nH]3)nc2c1,80.7% (active)
15,O=C(Oc1cccc(Br)c1)c1cccnc1,-5%
16,CCOC(=O)c1cnc(SCC(=O)Nc2nnc(CC)s2)nc1N,-4.3%
17,CCOC(=O)C1CCCN(CC(=O)Nc2c(C(=O)OC)[nH]c3ccc(C)cc23)C1 (configuration not stated),-8.3%
18,CC(=O)Nc1c(O)n(C)c2ccccc12,-20.2%
19,CCNc1sc(C(=O)c2cccs2)c(N)c1-c1nc2ccccc2s1,73.7% (active)
20,COc1ccc(Cl)c(Cn2c(NCC(C)O)nc3c2c(=O)n(C)c(=O)n3C)c1 (configuration not stated),-9.9%
21,COC(=O)C(C(=O)OC)C(C(C)C)C(C(=O)OC)C(=O)OC,5.9%
22,CCOCCCNC(=O)N[C@@H](Cc1ccccc1)C(=O)OC,0.6%
